Broadly, the AC50 is the midpoint of the concentration-response curve, whichever way the signal moves.

Structures are written as SMILES. Calls of active or inactive are those of the source. Rule for the calls: active = hit-call score of the fitted dose curve at least 0.9, where 1 is the maximum; inactive = score below 0.9.

The assay can be described thus: CCTE_Padilla_ZF_Score.Any: CCTE's 144 Hour Post-fertilization zebrafish Assay Score for Any Mortality or Malformation, Padilla Lab (AID 2284416). The method, then:
CCTE_Padilla_ZF_Phenotype_Score is a whole embryo, multiplexed assay using zebrafish ova exposed for 144 hours post fertilization on a 96-well plate.CCTE_Padilla_ZF_Score.Any is one of one assay component(s) measured or calculated from the CCTE_Padilla_ZF_Phenotype_Score assay. It is designed to make measurements of zebrafish development as detected with brightfield microscopy of developing zebrafish embryos.Data from the assay component CCTE_Padilla_ZF_Score.Any was analyzed into 1 assay endpoints. This assay endpoint, CCTE_Padilla_ZF_Score.Any, was analyzed in the positive analysis fitting direction relative to DMSO as the negative control and baseline of activity. Using a type of viability reporter, gain-of-signal activity can be used to understand changes in developmentals as they relate to the whole embryo. To generalize the intended target to other relatable targets, this assay endpoint is annotated to the zebrafish development intended target family, where the subfamily is embryonic morphogenesis and mortality.
Zebrafish husbandry: Wild type adult zebrafish (Danio rerio; undefined outbred stock obtained from Aquatic Research Organisms, Hampton, NH, 03842) were housed in an AAALAC-approved animal facility at 28C with a 14:10 h light: dark cycle (lights on at 08:30 h). Adult fish (2-3 females per male; density = 15-20 adults per tank) were kept in one of several 9-liter (L) flow-through colony tanks (Aquaneering Inc., San Diego, CA). All adults in a colony tank were placed in a 2 L (static) breeding tank (Aquatic Habitats, Apopka, FL) one hour prior to light onset. Typically, adults from two to three colony tanks were mated on the same day. Two hours after light onset the adults were returned to the colony tank. All embryos were gathered from each breeder tank, pooled, and placed in a 28C water bath for 2 h, followed by two washes with 0.06% bleach (v/v) in 10% Hanks' Balanced Salt Solution (13.7 mM NaCl 0.54 mM KCl, 25 uM Na2HPO4, 130 uM CaCl2 100 um MgSO4 and 420 um NaHCO3,), hereafter referred to as Hanks' solution, for 5 min in order to remove any residual bacteria or fungi. Immediately following washing, the embryos were examined, and healthy embryos were separated from dead or unfertilized eggs and moved into fresh Hanks'. Chemical exposures: Zebrafish embryos were exposed in 96-well plates. Between 6- and 8-hours post fertilization (hpf), healthy embryos (with chorions) were transferred, one embryo per well, into 96 well (0.5 mL) microtiter plates (Cell Culture-Treated, Flat-Bottom Microplate 96 well [Corning Costar, Kennebunk, ME; Cat 09-761-145]) filled with 200 uL of Hanks' solution. A random number generator was used to assign the order in which the rows of embryos were plated in 96 well plates each week. After plating, the embryos were dosed with 0.8 uL of the chemical dosing solution then immediately sealed with AlumaSeal II (Excel Scientific Inc, Victorville, CA) to prevent volatilization of the chemicals, and then placed in a leakproof secondary container. These containers were placed in an incubator maintained on a 14:10 h light: dark cycle at 26C for rearing. On 5 dpf, live larvae were gently moved out of the plate with test chemicals and into a new 96 well mesh plate (Millipore Corp., Bedford, MA) with just the Hanks' solution. Once within the mesh well plate, the animals were rinsed with 400 uL of fresh Hanks' three times, and then the plates were covered with a non-adhesive material (Microseal A, BioRad, Hercules, CA), plate lid added, and then plate sides wrapped in Parafilm (PM992, Bermis Company, Neenah, WI), and returned to the incubator. […]
With `C=CC(=O)OCCC(F)(F)C(F)(F)C(F)(F)C(F)(F)F`, the AC50 is 30 µM (active).

Consider `COC(F)(C(F)F)C(F)(F)F` (stereo not given), for which the result was inactive.

In the case of `NC(O)(C(F)(F)F)C(F)(F)F`, the outcome was inactive.

On to `NC(=O)C(F)(F)C(F)(F)C(F)(F)C(F)(F)C(N)=O`, for which the call was inactive.

In the case of `C=CC(=O)OCC(F)(F)C(F)(F)C(F)(F)C(F)(F)C(F)(F)C(F)(F)C(F)(F)C(F)F`, the compound was called inactive.

As for `O=C(O)C(F)(F)C(F)(F)C(F)(F)OC(F)(F)F`, the compound was called inactive.

Regarding `O=S(=O)(OCC(F)(F)F)C(F)(F)C(F)(F)C(F)(F)C(F)(F)F`, the AC50 is 33.3 µM (active).

`OCC(O)CC(F)(F)C(F)(F)C(F)(F)C(F)(F)C(F)(F)C(F)(F)C(F)(F)C(F)(F)F` (stereo not given): the AC50 is 9.82 µM (active).

Take `C=C(C)C(=O)OCC(F)(F)C(F)(F)C(F)(F)C(F)F`: the AC50 was 30 µM (active).

For the compound `NC(=O)C(F)(F)C(F)(F)C(F)(F)C(F)(F)C(F)(F)C(F)(F)C(F)(F)F`, the compound was classed as inactive.

Turning to `CN(C(=O)C(F)(F)C(F)(F)C(F)(F)F)[Si](C)(C)C`, the result was inactive.

As for `C[Si](Cl)(Cl)CCC(F)(F)C(F)(F)C(F)(F)C(F)(F)C(F)(F)C(F)(F)F`, the compound was called inactive.

With `NC(=O)C(F)(F)C(F)(F)C(F)(F)F`, the outcome was inactive.

Consider `O=S(=O)(O)CCC(F)(F)C(F)(F)C(F)(F)C(F)(F)C(F)(F)C(F)(F)C(F)(F)C(F)(F)F`, for which the outcome was inactive.

For `O=C(O)CCC(F)(F)C(F)(F)C(F)(F)C(F)(F)C(F)(F)C(F)(F)C(F)(F)F`, the outcome was inactive.

For the compound `O=C(Cl)C(F)(F)C(F)(F)C(F)(F)C(F)(F)C(F)(F)C(F)(F)C(F)(F)F`, the AC50 was 86.8 µM (active).

As to `O=C(Cl)C(F)(F)C(F)(F)C(F)(F)C(F)(F)C(F)(F)C(F)(F)F`, the AC50 is 76.8 µM (active).

For the compound `NS(=O)(=O)C(F)(F)C(F)(F)C(F)(F)C(F)(F)C(F)(F)C(F)(F)F`, the AC50 was 1.81 µM (active).

With `O=S(=O)(O)CCC(F)(F)C(F)(F)C(F)(F)C(F)(F)F`, the outcome was inactive.

With `OCC(F)(F)C(F)(F)C(F)(F)C(F)(F)C(F)(F)C(F)(F)C(F)(F)C(F)(F)CO`, the AC50 was 5.84 µM (active).

On to `CCN(CCO)S(=O)(=O)C(F)(F)C(F)(F)C(F)(F)C(F)(F)C(F)(F)C(F)(F)C(F)(F)C(F)(F)F`, for which the compound was called inactive.

Consider `O=C(O)C(F)(F)C(F)(F)C(F)(F)C(F)(F)C(F)(F)C(F)(F)C(F)F`, for which the compound was called inactive.

Take `CO[Si](C)(CCC(F)(F)C(F)(F)C(F)(F)C(F)(F)C(F)(F)C(F)(F)F)OC`: the call was inactive.

For the compound `CCOC(=O)CC(=O)C(F)(F)C(F)(F)F`, the compound was classed as inactive.

Consider `O=C(O)C(F)(F)OC(F)(F)C(F)(F)OC(F)(F)C(F)(F)OC(F)(F)F`, for which the outcome was inactive.

In the case of `O=C(F)C1(F)C(F)(F)C(F)(F)C(F)(F)C(F)(F)C1(F)F`, the compound was classed as inactive.

With `C=CC(=O)OCC(F)(F)C(F)(F)C(F)(F)COC(=O)C=C`, the AC50 was 8.95 µM (active).

On to `OCCCC(F)(F)C(F)(F)C(F)(F)C(F)(F)C(F)(F)C(F)(F)C(F)(F)C(F)(F)F`, for which the outcome was inactive.

Turning to `OCC(F)(F)C(F)(F)C(F)(F)C(F)(F)C(F)(F)C(F)(F)CO`, the AC50 was 62.4 µM (active).

Turning to `CNS(=O)(=O)C(F)(F)C(F)(F)C(F)(F)C(F)(F)C(F)(F)C(F)(F)C(F)(F)C(F)(F)F`, the AC50 is 0.778 µM (active).

As to `OCCCCC(F)(F)C(F)(F)C(F)(F)C(F)(F)F`, the AC50 is 29 µM (active).

For the compound `FC(F)(F)C(F)(F)C(F)(F)C(F)(F)C(F)(F)C(F)(F)C(F)(F)CCI`, the outcome was inactive.

Turning to `OC(O)C(F)(F)C(F)(F)F`, the compound was called inactive.

As to `O=S(=O)(Cl)C(F)(F)C(F)(F)C(F)(F)C(F)(F)C(F)(F)C(F)(F)C(F)(F)C(F)(F)F`, the AC50 is 12.1 µM (active).

With `O=C(O)C(F)(F)C(F)(F)C(F)(F)OC(F)(C(F)(F)F)C(F)(F)F`, the compound was classed as inactive.

On to `NC(=O)C(F)(F)C(F)(F)C(F)(F)C(F)F`, for which the result was inactive.

In the case of `OCC(O)CC(F)(F)C(F)(F)C(F)(F)C(F)(F)F` (stereo not given), the outcome was inactive.

`OCC(F)(F)C(F)(F)C(F)(F)CO`: the call was inactive.

Take `NCC(F)(F)C(F)(F)C(F)(F)C(F)(F)C(F)(F)C(F)(F)F`: the AC50 is 75.3 µM (active).

For the compound `FC(F)(F)C(F)(F)C(F)(F)CC1CO1` (stereo not given), the result was inactive.
